A short description of assay [1]: Viability qHTS for spleen associated tyrosine kinase inhibitor (SYKi) naive MV4-11 cells (AID 1963823). Also: nearly all actives have a fitted effect of over 40% in size. A digest of the protocol:
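Compounds were dispensed acoustically onto plates, MV4-11 cells (SYKi-naive) added at 500 per well, and plates incubated 72 hr at 37 C. CellTiter-Glo was added and luminescence measured after 10 min.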
In general terms: qHTS replaces the single test concentration by a dilution series.

Assay [2] can be described thus: Viability qHTS for spleen associated tyrosine kinase inhibitor (SYKi) drug resistant MV4-11 cells (AID 1963824). Also: nearly all actives have a fitted effect of over 35% in size. The method, boiled down: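 CellTiter-Glo luminescence, read 10 min after reagent addition, reports viability after a 72 hr compound exposure. Cells are an MV4-11 line made resistant to SYK inhibition, seeded at 500 per well onto compound-containing plates.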

Results filed as inconclusive are left out. The source made the active and inactive calls. Calls follow the shape of the dose curve; as a rule, active = well fitted cell-killing curve with a large enough effect; inconclusive = small, poorly fitted or top-dose-only effect, or effect the other way; inactive = no such curve, though single readings can be large or run the other way.
Potency is read from the fitted curve at half-maximal effect.

With `COc1ccsc1CNCC[C@@]1(c2ccccn2)CCOC2(CCCC2)C1`, the Potency result in assay [1] and in assay [2] was “inactive” each time.

Turning to `CC[C@H]1C[C@@H]2CC[C@@H](O2)[C@@H](C)C(=O)O[C@H](CC)C[C@H]2CC[C@H](O2)[C@H](C)C(=O)O[C@@H](C)C[C@@H]2CC[C@@H](O2)[C@@H](C)C(=O)O[C@H](CC)C[C@H]2CC[C@H](O2)[C@H](C)C(=O)O1`, the Potency in assay [1] is 12.2 nM (active); in assay [2], 13.7 nM (active).

For the molecule `C[C@@H](CN1CCC2(CC1)C(=O)NCN2c1cccc(F)c1)NC(=O)c1ccc(Br)cc1`, the Potency in assay [1] was 16400 nM (active); in assay [2], 13000 nM (active).

For the molecule `CC(=O)OC[C@]12C[C@H](OC(=O)CC(C)C)C(C)=C[C@H]1O[C@@H]1[C@H](O)C[C@@]2(C)[C@]12CO2`, the figures for the Potency in assay [1] and in assay [2] were 252 nM (active) and 282 nM (active), respectively.

For `COC1CC(O[C@H]2CC[C@@]3(C)C(CCC4C3CC[C@]3(C)C(C5=CC(=O)OC5)CCC43O)C2)OC(C)C1OC1OC(COC2OC(CO)C(O)C(O)C2O)C(O)C(O)C1O` (stereo partly specified), the Potency in assay [1] was 1230 nM (active); in assay [2], 693 nM (active).

For `C[C@H]1C(=O)O[C@H]2[C@H](O)[C@]34C5OC(=O)[C@]3(O[C@@H]3OC(=O)[C@H](O)C34[C@H](C(C)(C)C)[C@H]5O)C12O` (stereo partly specified), the Potency result in assay [1] and in assay [2] was “inactive” each time.

With `COC(=O)C1(C)CCC(=O)C2(C)c3c(O)cc(C(C)C)cc3C(O)C(OC(C)=O)C12` (stereo unspecified), the Potency result in assay [1] and in assay [2] was “inactive” in each case.

Turning to `CO/C1=C\C(C)=C\[C@@H](C)[C@@H](O)[C@@H](C)C/C(C)=C/C=C/[C@H](OC)[C@@H]([C@@H](C)[C@@H](O)[C@H](C)[C@@]2(O)C[C@@H](O)[C@H](C)[C@@H](C(C)C)O2)OC1=O`, the Potency is 21.7 nM (active) in assay [1] and 17.2 nM (active) in assay [2].

Source of the values: PubChem BioAssay (NCATS).
